# Assay outcomes: PubChem BioAssay, several laboratories
# tim23-1 inh = inhibits growth of tim23-1 mutant yeast; inhibition, % at 20 µM; S. cerevisiae tim23-1 growth, BacTiter-Glo luminescence, 24 h; 330,000 compounds, 1.3% hits; AID 463212;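 active = growth inhibition of the mutant yeast at or above 50%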;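 also: temperature-sensitive mutant grown at 25 °C; plate controls were DMSO-treated mutant yeast for no effect and medium wells lacking yeast for full effect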
# NALP3 yeast inh = inhibitors of NALP3 inflammasome in yeast; Yeast reconstituted NLRP3/ASC/caspase-1, beta-gal luminescence, 24 h; inhibition, % at 10 µM; 330,000 compounds, 0.39% hits;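 active = inhibition of 50% or more; inactive = inhibition below 50%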;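 also: plate controls were induced DMSO wells for no effect and uninduced yeast grown without galactose for full effect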
# NALP1 yeast inh = blocks the NALP1 inflammasome reconstituted in yeast; inhibition, % at 10 µM; S. cerevisiae NALP1/ASC/caspase-1 growth, X-gal OD620, 72 h; 280,000 compounds, 0.61% hits; in the data active = inhibition mostly above about 24%, no sharp cut-off; inactive = mostly below about 32%
# tim10-1 inh = inhibits growth of tim10-1 mutant yeast. S. cerevisiae tim10-1 ts strain growth, BacTiter-Glo, 24 h. inhibition, % at 20 µM. 330,000 compounds, 2.2% hits;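 active = inhibition of at least 40%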;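 also: mutant grown at 25 °C; 0% = DMSO wells with yeast and 100% = wells holding no yeast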
# SKKanGAS inh = SKKanGAS growth inhibition | S. pyogenes SKKanGAS, kanamycin growth, BacTiter-Glo, 6 h | inhibition, % at 7.5 µM | 300,000 compounds, 1.3% hits | AID 1662;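 active = mean replicate score, as percent of positive control median, at least 50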;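 also: strain carries kanamycin resistance gene driven by streptokinase promoter and grows in 40 µg/ml kanamycin; loss of luminescence reflects streptokinase promoter inhibition or plain growth inhibition; 0% = median of DMSO wells and 100% = positive control at its reference dose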
# TIM10 inh = TIM10 yeast growth inhibition; S. cerevisiae TIM10 strain growth, BacTiter-Glo luminescence, 24 h; inhibition, % at 10 µM; 330,000 compounds, 1.4% hits; AID 463195;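 active = inhibition of 40% or more at the single tested concentration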;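 also: wild-type TIM10 isogenic control strain grown at permissive 25 °C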
# tim10-1 confirm = confirmation of tim10-1 mutant yeast growth inhibitors; inhibition, % at 20 µM; shares compounds with tim10-1 inh; 7,400 compounds, 56% hits; S. cerevisiae tim10-1 ts strain growth, BacTiter-Glo, 24 h; AID 463213;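 active = inhibition of yeast growth at or above a set limit in either of two repeat tests at 20 µM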;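 also: tim10-1 mutant grown at permissive 25 °C to find synthetic lethal compounds; 0% = DMSO yeast wells and 100% = medium wells without yeast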
# Numbers without * were called inactive; · = no result shown. This is a sample that favours compounds with a hit; in the whole collection about 4.9% have one here.
SMILES,tim23-1 inh,NALP3 yeast inh,NALP1 yeast inh,tim10-1 inh,SKKanGAS inh,TIM10 inh,tim10-1 confirm
COc1ccccc1N1CCN(C(=O)c2c(C)cc(=O)oc2C)CC1,-2,8,12,-6,-5,-10,·
COc1cc2c(-c3ccc4[nH]ccc4c3)c(-c3ccc(C#N)cc3)oc(=O)c2cc1OC,28,18,·,31,·,7,·
Cc1ccc(C(=O)Nc2cccc(C(O)c3ccccc3)c2)cc1 (stereo not given),22,21,·,17,4,16,·
Cc1ccc(CNC(=O)C2CCC(=O)N(CC3CCCCC3)C2)o1 (stereo not given),4,3,2,-4,-3,-3,·
O=C(NCc1ccco1)C1CCN(C(=O)c2ccc([N+](=O)[O-])cc2)CC1,-13,15,1,-9,-3,7,·
Cc1ccc(-c2nc3sc4c(c3c(=O)n2N)CCCC4)cc1,39,1,-16,24,-1,12,·
CC(OC(=O)Cn1[nH]c(=O)c2ccccc2c1=O)C(=O)Nc1cccc(Cl)c1 (stereo not given),8,18,·,15,18,6,·
O=C1CCCC2=C1C(c1ccc(Cl)cc1)C1C(=O)c3ccccc3C1=N2 (stereo not given),12,-4,-5,23,24,12,·
COC(=O)C1=C(C)N(c2ccc(Cl)cc2)/C(=C/c2ccc(O)cc2)C1=O,7,7,-12,-3,0,1,·
CC(=O)N1CCN(C(=O)COC(=O)/C=C/c2ccccc2[N+](=O)[O-])CC1,-10,13,·,-10,·,-6,·
CC(C)OCCCNC(=O)c1c(N)n(/N=C/c2cccs2)c2nc3ccccc3nc12,11,-2,14,9,7,3,·
CC(C)(C)c1ccc(S(=O)(=O)CC(O)CSc2nc3c(cc2C#N)CCCC3)cc1 (stereo not given),7,5,1,40*,12,37,25
O=C(Nc1nnc(-c2ccncc2)o1)C1CCCCC1,6,-3,16,-20,-1,-23,·
COCCN(C(=S)Nc1ccc(OC)cc1)C(C)c1cccs1 (stereo not given),36,6,22,41*,4,22,25
O=C(C[C@@H]1C/C=C\C[C@@H](NC(=O)OCC2c3ccccc3-c3ccccc32)C(=O)OCCNC1=O)N[C@@H](CO)Cc1ccccc1,-1,4,·,-1,·,1,·
Cc1cc2ncn(C(=O)c3c(-c4ccccc4)noc3C)c2cc1C,41,9,2,41*,3,34,24
CC(=O)Nc1ccc(C(=O)COC(=O)C2CC2)c(F)c1,-5,20,·,4,·,-2,·
COc1ccc(CNCCC(c2ccc(OC)cc2)c2ccccc2OC)cc1 (stereo not given),22,22,36,34,0,5,·
Clc1ccc(Cn2ncc3c(N4CCCCC4)ncnc32)c(Cl)c1,47,15,13,43*,5,22,27
O=C(CCNc1ccc(Cl)c(C(F)(F)F)c1)c1ccco1,28,15,-2,43*,-2,21,22
COc1ccc(/C=N/NC(=O)c2cc(-c3ccccc3)nc3ccccc23)cc1O,27,3,-11,28,13,19,·
O=C(NCCN1C(=O)S/C(=C\c2ccc(OC(F)F)cc2)C1=O)C1=COCCO1,43,11,·,44*,-6,28,29
CCOC(=O)c1ccc(NC(=S)N2CCSC2c2ccc(Br)cc2)cc1 (stereo not given),37,20,13,40*,5,25,30
CC(C)(C)OC(=O)N1CCC[C@H]1c1nnc(SCc2ccc(Cl)cc2Cl)o1,38,20,-2,40*,-1,19,18
Cc1ccc2sc(N(CCCN(C)C)C(=O)c3ccc(S(=O)(=O)N(C)Cc4ccccc4)cc3)nc2c1C,12,38,·,54*,40,29,12
SMILES,tim23-1 inh,NALP3 yeast inh,NALP1 yeast inh,tim10-1 inh,SKKanGAS inh,TIM10 inh,tim10-1 confirm
COc1ccc(S(=O)(=O)Nc2ccccc2C)cc1C(=O)N1CCOCC1,-8,5,5,5,1,1,·
CC(NC(=O)c1ccco1)C(c1cccs1)N1CCN(c2ccc(F)cc2)CC1 (stereo not given),34,-4,8,47*,4,5,18
CCc1nc2ccc(C(=O)N3CCN(c4cccc(C(F)(F)F)c4)CC3)cc2nc1CC,38,10,-3,42*,19,22,19
CCc1nc2ccccc2c(=O)n1NC(=O)c1c(O)c2cccc3c2n(c1=O)CCC3,19,-12,·,-43,46,-1,·
CCCC1C2C(=O)N(c3ccccc3OCC)C(=O)C2ON1c1ccccc1 (stereo not given),15,-8,26,24,-7,16,·
Cc1ccc(CN(Cc2ccco2)C(=S)Nc2ccccc2C)cc1,10,18,16,42*,11,10,26
O=C(Cc1ccccc1)N/N=C/c1ccc2cccc(O)c2n1,48,4,14,47*,-6,20,34*
Cc1ccnc(NC(=O)C2CCCN(c3ncnc4c3nc3n4CCCCC3)C2)c1 (stereo not given),33,6,10,45*,10,22,17
O=C(Nc1ccc(Cl)cn1)C1CCN(c2ncnc3c2nc2n3CCCCC2)CC1,26,20,22,50*,1,24,19
COCCNC(=S)N1CCN(c2nc(-c3ccccc3)cs2)CC1,38,18,13,41*,12,10,32*
Cc1cc(NC(=O)CSc2ccnc(=O)[nH]2)no1,-2,-1,·,-4,3,-3,·
CC(C)[C@H]1COCCS(=O)(=O)N1Cc1ccccc1-c1cccc(Cl)c1,45,·,·,16,·,-7,·
Cn1c2ccccc2c(=O)c2ccc(C#CC3(N)CCCCC3)cc21,33,10,22,45*,-1,27,36*
C=CCc1ccc(O)c(-c2cc(CC=C)ccc2O)c1,31,6,5,43*,17,30,45*
O=C(O)Cc1sc(Nc2ccccc2)nc1-c1ccc(Cl)cc1,25,6,-2,40*,13,13,23
CC1=C(C(=O)N2CCc3ccccc32)C2(CCC(C)CC2)OC1=O (stereo not given),28,-7,-1,48*,·,22,33*
COc1cccc(N2CCN(C(=O)c3ccc(Cl)c(NC4=NC5CS(=O)(=O)CC5S4)c3)CC2)c1 (stereo not given),0,11,-11,-1,5,15,·
NC(=O)c1ccc(NC(=O)c2ccc(COc3ccc(F)cc3)o2)cc1,7,15,·,2,·,-3,·
Cc1nn(Cc2cccc(C(=O)NC34CC5CC(CC(C5)C3)C4)c2)c(C)c1Br,26,0,19,43*,17,20,28
Cc1nc(SCc2nc3ccc(Br)cc3[nH]2)c2oc3ccccc3c2n1,44,35,·,20,·,-1,·
C[C@@H]1CN(c2c(F)c(N)c3c(=O)c(C(=O)O)cn(C4CC4)c3c2F)C[C@H](C)N1,·,·,6,·,·,·,·
